Assay results taken from PubChem BioAssay (NCATS).
A number with no mark means an inactive call. Inconclusive results are not listed. The source made the active and inactive calls. Unless noted, the call rests on the fitted dose curve.

Target: Tumor susceptibility gene 101 protein (Homo sapiens) (UniProt Q99816)
Test: qHTS Validation Assay for Iinhibitors of HIV-1 Budding by Blocking the Interaction of PTAP/TSG101 (AID 485342); further: 0% is about no effect
Settings: TSG101-PTAP binding, fluorescence polarization, 4-point titration; series mostly up to 115 µM; fluorescence change: at the top concentration
Outline: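 Binding of a FITC-tagged PTAP-motif peptide (50 nM) to the Tsg101 binding domain (10 uM) is monitored by fluorescence polarization. Compounds are pin-delivered before peptide addition, and incubation runs 20 min at room temperature.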

Chain of Tumor susceptibility gene 101 protein (Homo sapiens) (Q99816 whole entry, looked up): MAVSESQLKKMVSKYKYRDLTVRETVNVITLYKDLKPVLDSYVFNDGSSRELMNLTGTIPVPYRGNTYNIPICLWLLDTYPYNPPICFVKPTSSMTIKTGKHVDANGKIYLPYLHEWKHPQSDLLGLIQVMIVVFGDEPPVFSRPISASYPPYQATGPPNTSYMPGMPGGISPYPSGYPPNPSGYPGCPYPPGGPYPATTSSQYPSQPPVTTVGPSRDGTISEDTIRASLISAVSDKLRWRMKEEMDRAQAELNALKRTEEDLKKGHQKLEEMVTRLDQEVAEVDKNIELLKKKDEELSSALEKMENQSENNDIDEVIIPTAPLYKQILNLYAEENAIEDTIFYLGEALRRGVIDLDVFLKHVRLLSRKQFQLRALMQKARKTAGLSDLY

Row | SMILES | fluorescence change
1 | C[N+]1(C)CCOC(O)(c2ccc(-c3ccc(C4(O)C[N+](C)(C)CCO4)cc3)cc2)C1 (stereo unspecified) | 6.62%
2 | COc1ccc2[nH]cc(CCN)c2c1 | 3.96%
3 | NC(CCCCCP(=O)(O)O)C(=O)O (stereo unspecified) | -3.22%
4 | CC(C)NP(=O)(NC(C)C)OP(=O)(NC(C)C)NC(C)C | 0.377%
5 | C[C@]12Cc3cn4c(nc3C=C1CCC1C2CC[C@@]2(C)[C@H]1CC[C@@]2(O)C#N)nc1ccccc14 (stereo partly specified) | 32.2%
6 | CCCN1CC[C@@H]2c3cc(O)ccc3CC[C@@H]21 | 3.96%
7 | NCCCP(=O)(O)O | 3.44%
8 | C[N+](C)(C)CCOC(=O)CBr | 5.9%
9 | C=CCN1C[C@@H](C)N([C@H](c2ccc(C(=O)N(CC)CC)cc2)c2cccc(OC)c2)C[C@@H]1C | -1.5%
10 | Cc1o[nH]c(=O)c1CC(N)C(=O)O (stereo unspecified) | 0.0426%
11 | C[N+](C)(C)CC#CCN1CCCC1=O | -1.65%
12 | NC(C(=O)O)c1cc(=O)[nH]o1 (stereo unspecified) | -2.49%
13 | O=C(O)c1cc[c]([Hg][Cl])cc1 | 2.36%
14 | C[Se]C[C@H](N)C(=O)O | 2.53%
15 | CO[C@H]1CC=C2CCN3CCC4=C(CC(=O)OC4)[C@]23C1 | 4.15%
16 | COc1ccc(CNC(=O)/C=C/c2ccc3[nH]cc(CCN(C)C)c3c2)cc1 | 4.3%
17 | COc1ccc(OC)c(C(O)C(C)N)c1 (stereo unspecified) | 3.54%

Row | SMILES | fluorescence change
18 | CC12NC(Cc3ccccc31)c1ccccc12 (stereo unspecified) | -5.61%
19 | NC(=O)c1ccc(OCC(O)CN2CC=C(c3ccc(F)cc3)CC2)cc1 (stereo unspecified) | 2.86%
20 | C=CCN1CC[C@]23c4c5ccc(O)c4O[C@H]2/C(=N/NC(=O)c2ccccc2)CC[C@@]3(O)[C@H]1C5 | -2.5%
21 | CC(=O)NBr | -2.3%
22 | CN1CCc2cccc(Cl)c2CC1 | -1.06%
23 | CN(C(=O)Cc1ccc(Cl)c(Cl)c1)C(CN1CCCC1)c1cccc(OCC(=O)O)c1 (stereo unspecified) | -1.99%
24 | C[C@@H]1O[C@H](C[N+](C)(C)C)CS1 | -0.973%
25 | CCCN(CCC)C1CCc2cccc(O)c2C1 (stereo unspecified) | 0.492%
26 | C[C@H](Cc1ccc2c(c1)OC(C(=O)O)(C(=O)O)O2)NC[C@H](O)c1cccc(Cl)c1 | 3.38%
27 | CC(Cc1ccc(OCC(=O)O)cc1)NCC(O)c1cccc(Cl)c1 (stereo unspecified) | 3.77%
28 | NCCc1ccc(S(=O)(=O)F)cc1 | 2.31%
29 | Clc1ccc(N2CC3CCC(C2)N3)nn1 | 4.04%
30 | NC(=O)c1cc(N2CC2)c([N+](=O)[O-])cc1[N+](=O)[O-] | -1.12%
31 | O=S1(=O)N(CCN2CC=C(c3c[nH]c4cc(F)ccc34)CC2)c2cccc3c2N1CCC3 | -1.41%
32 | NC(Cc1ccc(N(CCCl)CCCl)cc1)C(=O)O (stereo unspecified) | 3.74%
33 | N[C@@H](CCl)C(=O)O | 3.1%
34 | NC(N)=NOCC[C@H](N)C(=O)O | -1.82%

Tested on: not listed separately
Test: qHTS Validation Assay to Find Inhibitors of Chronic Active B-Cell Receptor Signaling (AID 485345; active means well fitted curve in the direction sought with a large enough effect in the main read-out, with a control signal flat, not every such curve was filed as active; further: potency means the concentration at half of the fitted maximal effect;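 on activity change: 0% = untreated basal cells and 100% = 10 µM MG-132 proteasome inhibitor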)
Settings: ABC-DLBCL cells, chronic BCR signaling reporter, CBG luciferase; series mostly up to 46.1 µM; activity change: at the top concentration
Outline: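 TMD8 ABC-DLBCL cells stably carrying doxycycline-inducible IkappaBalpha–green luciferase fusion plus unfused red luciferase; compounds 46 uM to 3 nM, 4 h at 37C with doxycycline. Corrected green/red luminescence ratio normalized to 10 uM MG-132 and basal cell wells; curves fitted.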

Row | SMILES | activity change | Potency
35 | C[N+]1(C)CCOC(O)(c2ccc(-c3ccc(C4(O)C[N+](C)(C)CCO4)cc3)cc2)C1 (stereo unspecified) | -4.12% | –
36 | COc1ccc2[nH]cc(CCN)c2c1 | -22.2% | –
37 | NC(CCCCCP(=O)(O)O)C(=O)O (stereo unspecified) | -1.36% | –
38 | CC(C)NP(=O)(NC(C)C)OP(=O)(NC(C)C)NC(C)C | -3.61% | –
39 | C[C@]12Cc3cn4c(nc3C=C1CCC1C2CC[C@@]2(C)[C@H]1CC[C@@]2(O)C#N)nc1ccccc14 (stereo partly specified) | – | 13 µM (active)
40 | CCCN1CC[C@@H]2c3cc(O)ccc3CC[C@@H]21 | -3.83% | –
41 | NCCCP(=O)(O)O | 1.18% | –
42 | C[N+](C)(C)CCOC(=O)CBr | -2.76% | –
43 | C=CCN1C[C@@H](C)N([C@H](c2ccc(C(=O)N(CC)CC)cc2)c2cccc(OC)c2)C[C@@H]1C | -3.73% | –
44 | Cc1o[nH]c(=O)c1CC(N)C(=O)O (stereo unspecified) | 1.32% | –
45 | C[N+](C)(C)CC#CCN1CCCC1=O | -7.23% | –
46 | NC(C(=O)O)c1cc(=O)[nH]o1 (stereo unspecified) | 0.572% | –
47 | C[Se]C[C@H](N)C(=O)O | -9.64% | –
48 | CO[C@H]1CC=C2CCN3CCC4=C(CC(=O)OC4)[C@]23C1 | -2.82% | –
49 | COc1ccc(CNC(=O)/C=C/c2ccc3[nH]cc(CCN(C)C)c3c2)cc1 | -14.9% | –
50 | COc1ccc(OC)c(C(O)C(C)N)c1 (stereo unspecified) | -10.2% | –

Row | SMILES | activity change | Potency
51 | CC12NC(Cc3ccccc31)c1ccccc12 (stereo unspecified) | 1.72% | –
52 | NC(=O)c1ccc(OCC(O)CN2CC=C(c3ccc(F)cc3)CC2)cc1 (stereo unspecified) | -1.67% | –
53 | C=CCN1CC[C@]23c4c5ccc(O)c4O[C@H]2/C(=N/NC(=O)c2ccccc2)CC[C@@]3(O)[C@H]1C5 | -15% | –
54 | CC(=O)NBr | -6.82% | –
55 | CN1CCc2cccc(Cl)c2CC1 | -6.62% | –
56 | CN(C(=O)Cc1ccc(Cl)c(Cl)c1)C(CN1CCCC1)c1cccc(OCC(=O)O)c1 (stereo unspecified) | -3.41% | –
57 | C[C@@H]1O[C@H](C[N+](C)(C)C)CS1 | -0.117% | –
58 | CCCN(CCC)C1CCc2cccc(O)c2C1 (stereo unspecified) | -4.89% | –
59 | C[C@H](Cc1ccc2c(c1)OC(C(=O)O)(C(=O)O)O2)NC[C@H](O)c1cccc(Cl)c1 | -1.44% | –
60 | CC(Cc1ccc(OCC(=O)O)cc1)NCC(O)c1cccc(Cl)c1 (stereo unspecified) | 3.51% | –
61 | NCCc1ccc(S(=O)(=O)F)cc1 | 0.283% | –
62 | Clc1ccc(N2CC3CCC(C2)N3)nn1 | -2.21% | –
63 | NC(=O)c1cc(N2CC2)c([N+](=O)[O-])cc1[N+](=O)[O-] | 0.374% | –
64 | O=S1(=O)N(CCN2CC=C(c3c[nH]c4cc(F)ccc34)CC2)c2cccc3c2N1CCC3 | -15% | –
65 | N[C@@H](CCl)C(=O)O | -0.0913% | –
66 | NC(N)=NOCC[C@H](N)C(=O)O | -5.1% | –
